# Measurements: PubChem BioAssay AID652054 (National Center for Advancing Translational Sciences (NCATS), 2013)
# The whole screen tested about 360,000 compounds, of which about 9,100 (2.5%) were called active. Roughly 4% stayed inconclusive and do not appear here. This is one part of a sample in which actives are shown more often than they occur. Values without a mark were called inactive. Rule as the data show it: active = max response below about -50%; inconclusive = no clear call, values can overlap the other calls; inactive = above that.
# Target: D(3) dopamine receptor (Homo sapiens) (UniProt P35462)
# Assay: qHTS of D3 Dopamine Receptor Antagonist: qHTS
# Details: D3R cells, DiscoveRx beta-arrestin luminescence, antagonist mode; stronger effect = lower value
# Summary of the method: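 Cells expressing the human receptor were seeded at 1500 cells/well, incubated overnight at 37 degrees C in 5% CO2, then exposed to library compounds with dopamine controls for 90 minutes at 37 degrees C before luminescent detection.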
# % is scaled to controls: 0 for no effect and ±100 for the full control effect.
# Sequence of D(3) dopamine receptor (Homo sapiens) (P35462 whole entry, looked up): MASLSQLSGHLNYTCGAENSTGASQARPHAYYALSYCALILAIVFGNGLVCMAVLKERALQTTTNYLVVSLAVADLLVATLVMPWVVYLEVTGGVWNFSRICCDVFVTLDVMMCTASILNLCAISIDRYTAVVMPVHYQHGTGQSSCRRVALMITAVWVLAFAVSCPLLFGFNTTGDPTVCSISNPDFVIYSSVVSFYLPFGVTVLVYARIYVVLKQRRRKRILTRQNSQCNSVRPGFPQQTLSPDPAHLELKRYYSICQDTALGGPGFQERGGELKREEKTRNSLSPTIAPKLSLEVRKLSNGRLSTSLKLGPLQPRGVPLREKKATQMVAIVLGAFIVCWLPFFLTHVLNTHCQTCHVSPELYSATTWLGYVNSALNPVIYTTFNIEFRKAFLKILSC
row,SMILES,"max response, negative = inhibition"
1,CCCNC(=O)C1(C)CCCN(Cc2cccc(C(F)(F)F)c2)C1 (stereo not given),27.1%
2,O=C(NCc1cccnc1)c1cc(C2CCCN(C(=O)C3CCCCC3)C2)on1 (stereo not given),6.18%
3,CSC1=NN(c2ccccc2)CN(c2ccccc2)N1C,-6.6%
4,CCCC/C=C/c1cccc2nncn12,11.2%
5,Cc1ccc(S(=O)(=O)Nc2nc(C)cc(-n3nc(C)cc3C)n2)cc1,-12.2%
6,CCOC(=O)[C@]12CCC=C1N(Cc1cccc3ccccc13)C(=O)[C@H](CC(=O)NCc1cccc(C(F)(F)F)c1)C2,7.1%
7,COc1ccc(N2CCN(Cc3ccc(Br)s3)CC2)cc1,-54.8% (active)
8,CCN(CC)CCNC(=O)c1cc(S(C)(=O)=O)ccc1OC,-60.5% (active)
9,O=C(CSc1ncn[nH]1)NCc1ccc2c(c1)OCO2,5.23%
10,COc1ccc(NCCc2ccccn2)cc1,1.2%
11,CCOc1c2ccc(C(=O)NCc3ccc4c(c3)OCO4)cc2nn1C,21.7%
12,CC(CNC(=O)c1ccc(Br)o1)NC(=O)c1ccc(Br)o1 (stereo not given),-72.7% (active)
13,COc1ccc(CCNC(=O)c2cc3sccc3n2C)cc1OC,-72% (active)
14,CC(C)C[C@@H]1COc2cc(N3CCC[C@@H]3CO)ccc2S(=O)(=O)N1,18.9%
15,CCCCN(C=O)c1c(CC)nc2c(OCc3ccccc3C(=O)OC)cccn12,-3.94%
16,Cc1cc(-c2n[nH]c(=S)n2/N=C/C(Br)=C/c2ccccc2)n[nH]1,-70.4% (active)
17,CC1CN(CCOc2ccccc2[N+](=O)[O-])CC(C)O1 (stereo not given),-93.5% (active)
18,CCOC(=O)C=Cc1ccc(C(=O)OCC)[nH]1,20.2%
19,COc1ccc([C@H]2CC(=O)C[C@@H](CCn3cc(CC4CCCC4)nn3)O2)cc1,5.27%
20,COc1ccc(NC(=O)CSc2nc(C)cs2)cc1,5.34%

row,SMILES,"max response, negative = inhibition"
1,Cc1c(NC(=O)c2cc(-c3ccc(Br)cc3)on2)c(=O)n(-c2ccccc2)n1C,-15%
2,Cc1ccc(-c2nnc(SCC(=O)N/N=C/c3cccs3)n2-c2ccc(C)cc2)cc1,11.6%
3,CCOC(=O)[C@]12CCC=C1N(CCC1=CCCCC1)C(=O)[C@H](CC(=O)NCc1ccc(C)o1)C2,16.1%
4,CC(=O)Nc1ccc(N2C(=O)C3C4CC(=O)C(c5ccccc54)C3C2=O)cc1 (stereo not given),-60% (active)
5,COc1ccc(CCC(C)N2CCc3ccccc3C2)cc1 (stereo not given),-112% (active)
6,CN[C@H]1C[C@H]2c3cc(Oc4ccccc4C)ccc3CCN2C(=O)[C@H]1[C@H](C)O,23.3%
7,COc1ccc(/C(N)=N/OC(=O)Cc2ccccc2)cc1,-0.193%
8,CN(O)C(=S)c1ccccc1,-113% (active)
9,CCOC(=O)c1c(S(=O)(=O)Nc2cccc(Cl)c2)c(C)n(C)c1C,-8.27%
10,Cn1c(-c2ccc(F)cc2)cnc1SCC(=O)NNC(=O)Cc1ccccc1,-14.6%
11,COC(=O)[C@]12CCCCC=C1N(Cc1ccc3c(c1)OCO3)C(=O)[C@H](CC(=O)N1CCOCC1)C2,6.26%
12,O=C(c1ccco1)N1CCN(Cc2cccc(C(F)(F)F)c2)CC1,19.4%
13,CC(=O)Nc1cnc(-c2ccc(O)cc2C)cn1,12.9%
14,Cc1cc(C(=O)N2CCCC2(C)C(=O)O)c(C)o1 (stereo not given),16.6%
15,Cc1nc(C(F)(F)F)ccc1C(=O)N1CCC1(C)C(=O)NS(=O)(=O)c1ccc(F)cc1F (stereo not given),19.8%
16,NC(Cc1ccc(F)cc1)c1csc(Nc2nncc3ccccc23)n1 (stereo not given),7.2%
17,CC(=O)Nc1c(-c2ccc(C)cc2)nc2ccc(Cl)cn12,-4.26%
18,CC1(C)CC(=O)C=C(c2ccc(COC(=O)c3cc(F)cc(F)c3)cc2)C1=O,-13.6%
19,CC1CCc2[nH]c3ccc(C(=O)N(C)CC(=O)Nc4cccc(F)c4)cc3c2C1 (stereo not given),3.28%
20,COc1cccc(NC(=O)C2(C)CCN2Cc2ccccc2Cl)c1 (stereo not given),9.45%

row,SMILES,"max response, negative = inhibition"
1,COc1ccc(Cl)cc1NC(=O)C(C)N1CCc2ccccc21 (stereo not given),-7.48%
2,CC1=C/C(=N\OS(=O)(=O)c2ccccc2)C=CC1=O,-80.7% (active)
3,CCC1NC(=O)c2cccnc2-n2c1nc1ccc(C)cc1c2=O (stereo not given),16.9%
4,O=C(Nc1ccc(S(=O)(=O)N2CCc3ccccc3C2)cc1)c1ccccc1,19.5%
5,COc1cccc(C(O)Cc2nc3ccccc3n2C)c1OC (stereo not given),9.46%
6,COc1ccc(CNC(=O)c2ccc(-c3cccnc3)c3ccoc23)cc1OC,57.4%
7,CC(C)c1csc(CN2CCC(CO)(Cc3ccccc3)CC2)n1,-22%
8,CC1(C(=O)Nc2ccccc2Br)CCN1C(=O)CC1CC1 (stereo not given),27.1%
9,Nc1ncnc2c1ncn2[C@@H]1O[C@H](C(=O)NS(=O)(=O)c2c(Cl)nc3sccn23)[C@@H](O)[C@H]1O,24.3%
10,CCN(C(=O)Nc1cccc2ccccc12)c1ccccc1,-20.4%
11,CN1OC[C@@H]2CN(C(=O)c3ccc(-c4ccccc4)cc3)[C@H](c3ccc(-c4cccc(F)c4)cc3)C[C@@H]21,-51.6% (active)
12,COc1cc(CC(=O)NCc2cccs2)cc(OC)c1OC,-6.25%
13,CCc1nc2c(OCCOc3ccccc3)cccn2c1N(C)C(=O)c1ccccc1F,14.9%
14,COc1ccccc1-n1c(C)nc2cc(C(=O)NCc3ccc4c(c3)OCO4)ccc21,-53.5% (active)
15,C[C@H]1CN([C@@H](C)CO)C(=O)c2cc(-c3cccc(F)c3)cnc2O[C@@H]1CN(C)S(C)(=O)=O,17.3%
16,CCOC(=O)[C@]12CCCC=C1N(CCC1=CCCCC1)C(=O)[C@H](CC(=O)N1CCCCC1)C2,6.86%
17,CC(C)(C)C1CCC(=O)N2CCC[C@]2(c2ccccc2)C1 (stereo not given in full),0%
18,CCOc1ccc2[nH]c(=S)sc2c1,-53% (active)
19,C[C@@H]1CN([C@@H](C)CO)C(=O)CCCn2cc(nn2)CO[C@H]1CN(C)S(=O)(=O)c1ccc(-n2cccn2)cc1,-5.35%
20,COc1ccc(S(=O)(=O)NC(C)C)cc1C(=O)NC1CCCCC1,11.4%
